Measured values: PubChem BioAssay AID504914 (The Scripps Research Institute Molecular Screening Center, 2011)
Some of the results follow. Unmarked numbers belong to inactive results. How the calls were made is not given here.

Each compound was assayed against 5-hydroxytryptamine receptor 5A (Homo sapiens) (UniProt P47898) (assay: HTR5A inverse agonists, counter-screen for OPRM1-OPRD1 inverse agonist project, cell-based, luminescence (AID 504914;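 further: 0% = cells with DMSO and 100% = no-cell wells with DMSO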)). Conditions: HTR5A-expressing cells, inverse agonism, at 9.3 µM, active compounds read high.
Sequence of 5-hydroxytryptamine receptor 5A (Homo sapiens) (P47898 whole entry, looked up): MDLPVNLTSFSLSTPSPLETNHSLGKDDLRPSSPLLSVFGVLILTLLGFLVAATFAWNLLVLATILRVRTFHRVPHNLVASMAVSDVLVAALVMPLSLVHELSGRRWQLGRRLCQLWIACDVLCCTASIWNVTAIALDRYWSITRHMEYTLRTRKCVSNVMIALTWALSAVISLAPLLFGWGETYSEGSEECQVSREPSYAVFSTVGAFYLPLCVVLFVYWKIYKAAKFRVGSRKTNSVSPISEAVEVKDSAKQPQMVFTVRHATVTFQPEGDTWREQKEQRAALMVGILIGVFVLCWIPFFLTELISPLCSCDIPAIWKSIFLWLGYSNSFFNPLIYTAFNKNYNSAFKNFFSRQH
In the case of CCOC(=O)c1c(N)n(Cc2ccccc2)c2nc3ccccc3nc12, the inhibition is reported as 18%.
Compound CC1=CC(=Cc2sc3ccccc3[n+]2C)C=C(C)O1 has an inhibition of -18.3%.
Work on CCOC(=O)c1c(N)n(CCN2CCOCC2)c2nc3ccccc3nc12 yielded an inhibition of -10.8%.
